# An excerpt weighted towards active compounds, which were near 4.6% of everything screened.
# D1 potentiator: potentiators of human D1 dopamine receptor; P21728; HEK293 TREx D1 cells, calcium flux, dopamine EC20 potentiation; potentiation, % at 10 µM; 360,000 compounds, 0.036% hits; AID 504651; in the data active = potentiation above about 30%; also: 0% is about no effect
# D1 agonist: human D1 receptor agonism; HEK293 T-REx D1 cells, calcium flux, agonist mode; activation, % at 2 µM; AID 504660; 360,000 compounds, 1% hits; also: 0% is about no effect
#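 Agonism was scored from calcium flux recorded over 180 s (1 read/s) after pintool compound addition, following a 10-cycle baseline. Cells were inducible force-coupled HEK293 TREx D1, plated overnight at 30 C and loaded with no-wash calcium dye.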
# D1 antag: antagonists of human D1 dopamine receptor | P21728 | HEK293 TREx D1 cells, calcium flux, dopamine EC80; active compounds read low | AID 504652 | 360,000 compounds, 3.2% hits | activity change, negative = inhibition, % at 10 µM; in the data active = activity change below about -30%; also: % is scaled to controls: 0 for no effect and ±100 for the full control effect
#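 HEK293 T-REx cells expressing inducible, force-coupled D1 receptor; no-wash Ca dye, 30–90 min RT. Cmpd → 180 s read at 1 Hz → EC80 DA → 180 s read.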
# TRHR enhancer: allosteric enhancers of human TRH receptor. enhancement, % at 2 µM. AID 493056. P34981. 360,000 compounds, 0.66% hits. TRHR cells, fluo-8 calcium fluorescence, EC20 TRH enhancement; in the data active = enhancement above about 30%; also: 0% is about no effect
# Target sequence (P34981 whole entry, looked up): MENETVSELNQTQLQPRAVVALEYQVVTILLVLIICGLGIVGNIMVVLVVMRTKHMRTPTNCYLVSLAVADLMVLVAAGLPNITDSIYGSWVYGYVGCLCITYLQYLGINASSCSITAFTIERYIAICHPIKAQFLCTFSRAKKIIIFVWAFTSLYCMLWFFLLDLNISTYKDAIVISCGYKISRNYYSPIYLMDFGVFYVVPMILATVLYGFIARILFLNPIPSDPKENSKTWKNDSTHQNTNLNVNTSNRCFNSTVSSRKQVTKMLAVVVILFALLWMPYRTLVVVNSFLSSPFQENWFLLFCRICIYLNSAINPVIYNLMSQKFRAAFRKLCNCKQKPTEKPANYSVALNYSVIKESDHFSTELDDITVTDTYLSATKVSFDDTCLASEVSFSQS
#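 TRHR-expressing cells loaded with fluo-8 calcium dye were read kinetically (ex 480/em 530) during compound addition, then stimulated with an EC20 of TRH (10 nM final). Enhancement of the Gq-mediated intracellular calcium response was scored.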
# TRHR ag: agonists of human TRH receptor; P34981; 360,000 compounds, 0.18% hits; activation, % at 2 µM; TRHR cells, calcium flux fluo-8, FDSS agonist mode; also: 0% is about no effect
#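 Fluo-8-loaded TRHR cells; 10 s baseline, compound added, kinetic Ca2+ fluorescence read 1/s, agonist mode.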
# Epigenetic derep: derepresses silenced GFP reporter in murine cells. murine LDR cells, GFP reporter derepression, 30 h. Potency, µM (doses to about 53.9 µM), for the others: top-dose GFP activation, usual class: activators. 280,000 compounds, 0.2% hits; active = well fitted activation curve with a large enough effect; also: potency is read from the fitted curve at half-maximal effect; % of control where 0% means no effect; nearly all actives have a fitted effect of over 60% in size
#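 Murine LDR cells carrying a silenced, genomically integrated CMV-driven GFP reporter were exposed to compound for 30 hours at 37 C. After PBS washes, GFP-positive cells (20–120 um objects) were counted by laser-scanning microplate cytometry.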
# * marks the source's active call; other numbers are inactive results; x = not tested or not shown; [ ] = remark or other dose. Rule as the data show it, unless noted: active = activation above about 30%; inactive = the rest.
SMILES,D1 potentiator,D1 agonist,D1 antag,TRHR enhancer,TRHR ag,Epigenetic derep
CCC1CN(C(=O)N2CCC(C(=O)NCCC3=CCCCC3)CC2)c2ccccc2O1 (centres undefined),-5,-1,-5,12,0,10%
O=C(Nc1ccc(N2CCCC2)c(Cl)c1)c1ccco1,-4,0,-10,-10,-1,-3%
COc1cc(OC)c2c(OC)c(-c3ccc4c(c3)OCO4)c(=O)oc2c1,x,x,x,x,x,1%
C[C@H]1CC[C@H]2C(=O)N3[C@H](c4ccc(Br)cc4)[C@@H](C)CC[C@H]3C(=O)N2[C@@H]1c1ccc(Br)cc1,x,x,x,x,x,1%[10.1 µM]
O=C(N/N=C/c1ccco1)C1(O)c2ccccc2-c2ccccc21,-1,1,12,-1,0,0%
O=C(CSc1ccccc1C(=O)N1CCN(c2ccccc2)CC1)N1CCCC1,-10,0,-44*,3,0,x
Cc1cccc(NS(=O)(=O)c2cccc(C(=O)Nc3cccc(C(=O)O)c3)c2)c1,6,9,-22,0,0,x
COCCCNC(=O)c1sc2nc(C)c(C(=O)Nc3ccc(C)cc3C)c(-c3ccccc3Cl)c2c1N,-1,1,-32*,-1,0,1%
COc1cc(CN(CCc2c(C)[nH]c3ccc(C)cc23)C(=S)NC(C)(C)C)cc(OC)c1OC,-9,30*,-25,-5,1,-2%
CCOC(=O)CC(NC(=O)c1cc2cc(OC)ccc2oc1=O)c1ccc(OC)cc1 (centres undefined),1,0,-4,-3,-3,-1%
COc1ccccc1NC(=S)N(Cc1cccnc1)Cc1ccccc1Cl,-3,1,-13,-1,0,-1%
COc1cccc(N2CC(NS(=O)(=O)c3ccc4ccccc4c3)CC2=O)c1 (centres undefined),-3,31*,-21,0,0,x
C=C(C)c1cccc(C(C)(C)NC(=O)N2CCC(C)CC2)c1,-9,0,-43*,-9,0,0%
O[N+]1=CC=CCC1=S.On1ccccc1=S.[Zn],x,x,x,x,x,-1%
COC(=O)COc1cccc(/C=N/NC(=O)CCSc2ccccc2)c1,-4,5,-34*,-1,0,5%
O=C(O)C1CC(=O)N(Cc2ccccc2)C1 (centres undefined),-12,1,-22,5,2,0%
Cc1ccc(C(C)NC(=S)NCc2ccc(F)cc2)c(C)c1 (centres undefined),-6,51*,0,-1,6,x
Cc1cc(C)c(NC(=O)CSc2nc3ccccc3nc2N2CCCCC2)c(C)c1,7,1,15,-3,0,0%
CCCNC(=O)C1CCC(Cn2c(=O)c3sccc3n(CC(=O)N3CCCC(C)C3)c2=O)CC1 (centres undefined),-4,0,-4,2,0,2%
Cc1cc(OCC(=O)NC2CCCCC2)ccc1Cl,-7,-1,-1,0,0,2%
COc1ccc(CCN(C)CC(O)COc2c(C)ccc(C)c2C)cc1OC (centres undefined),-7,34*,-16,-17,-3,x
CCSC1=N/C(=C\c2ccc(C(=O)O)cc2)C(=O)S1,-8,2,-18,-6,0,-1%
Cc1cccc(C(=O)NCC(=O)OCc2cc(=O)n3nc(C)sc3n2)c1,-1,2,-22,4,0,1%
COc1ccc(C2CC(=O)N3CN(c4ccc(C)c(Cl)c4)CSC3=C2C#N)cc1 (centres undefined),-5,3,-3,31*,0,2%
COc1ccc(S(=O)(=O)c2c(SC)nn(CC(=O)Nc3cccc(C)c3C)c2N)cc1,-1,2,9,9,0,2%
SMILES,D1 potentiator,D1 agonist,D1 antag,TRHR enhancer,TRHR ag,Epigenetic derep
CCN(CC)c1ccc2nc3c(=O)n(C)c(=O)n(C)c3nc2c1,3,144*,-18,4,68*,13µM*
COc1ccccc1NC(=O)CN1CCC(n2nnc3cc(F)ccc32)CC1,-9,1,-46*,-3,-1,-1%
CC(=O)c1ccc(NC(=O)C(C)OC(=O)C2CCN(c3ccc(C(F)(F)F)cn3)CC2)cc1 (centres undefined),-1,2,-30*,-7,1,x
COc1cccc(C(=O)Oc2c(Br)cc(Br)cc2/C=N/NC(=O)c2cc(C)[nH]n2)c1,-3,10,-32*,-6,2,-1%
COc1ccccc1NC(=S)NC(=O)Cc1ccc(Cl)cc1,-6,57*,-43*,-21,5,x
CCOc1ccc(C(c2c(NC(=O)c3ccccc3)sc(C)c2C)N2CCN(C)CC2)cc1 (centres undefined),-6,3,28,0,1,0%
CC(=O)c1c(C)n(C)c2ccc(OC(=O)c3ccc([N+](=O)[O-])cc3)cc12,1,6,-1,40*,0,1%
C[C@@H](/C=C\c1cccc(Oc2ccc(F)cc2)c1)N(O)C(N)=O,x,x,x,x,x,1%
CCN(CC)C(=O)c1sc2c(c1C)c(=O)n(Cc1ccccc1)c(=O)n2CC(=O)Nc1ccc(OC)cc1,1,6,-35*,-9,6,1%
Cc1nn(C)c(C)c1NC(=O)COc1ccc(Cl)cc1,1,14,-34*,2,0,x
CC(C)OC(=O)c1c(NC(=O)c2cccc(C(F)(F)F)c2)sc2c1CCCC2,1,1,-10,-4,-1,-1%
CCCOc1ccc(OCCCCNC(C)CC)cc1 (centres undefined),7,3,-54*,0,0,3%
CCc1cccc(OCC(=O)Nc2ccc(C)c(S(=O)(=O)N3CCCCCC3)c2)c1,3,33*,-17,-16,3,x
O=C(/C=C/c1ccc([N+](=O)[O-])cc1)NCCN1C(=O)S/C(=C\c2ccc(F)cc2)C1=O,-4,1,-31*,3,0,10%
COc1ccc(C(CNC(=O)CNC(=O)c2cccc(Cl)c2)N2CCCC2)cc1 (centres undefined),x,5,-37*,3,0,x
CN(Cc1ccccc1)c1nc2c(S(=O)(=O)c3ccccc3)nnn2c2ccsc12,-1,1,-3,-4,0,0%
Cc1ccc(C)c(Nc2nc(-c3ccccc3)c3cc(Br)ccc3n2)c1,3,5,5,-6,1,-2%

# Assay outcomes: PubChem, National Center for Advancing Translational Sciences (NCATS)
